Measurements from ChEMBL document CHEMBL3988442, “University of Dundee, Small-Polar-MMV Screening Library” (2021).

What was measured:
[1] = molecular target: T1, Aspartate--tRNA(Asp/Asn) ligase (Mycobacterium tuberculosis (strain ATCC 25618 / H37Rv)) (UniProt P9WFW3); experiment: Assay for Asp RNA synthetase-1 from Mycobacterium tuberculosis; assay type: functional; design: scale not given: direction of the effect not stated beside the values; settings: 30 µM; further: in the data most compounds retested in dose-response had high values
T1 sequence (whole entry): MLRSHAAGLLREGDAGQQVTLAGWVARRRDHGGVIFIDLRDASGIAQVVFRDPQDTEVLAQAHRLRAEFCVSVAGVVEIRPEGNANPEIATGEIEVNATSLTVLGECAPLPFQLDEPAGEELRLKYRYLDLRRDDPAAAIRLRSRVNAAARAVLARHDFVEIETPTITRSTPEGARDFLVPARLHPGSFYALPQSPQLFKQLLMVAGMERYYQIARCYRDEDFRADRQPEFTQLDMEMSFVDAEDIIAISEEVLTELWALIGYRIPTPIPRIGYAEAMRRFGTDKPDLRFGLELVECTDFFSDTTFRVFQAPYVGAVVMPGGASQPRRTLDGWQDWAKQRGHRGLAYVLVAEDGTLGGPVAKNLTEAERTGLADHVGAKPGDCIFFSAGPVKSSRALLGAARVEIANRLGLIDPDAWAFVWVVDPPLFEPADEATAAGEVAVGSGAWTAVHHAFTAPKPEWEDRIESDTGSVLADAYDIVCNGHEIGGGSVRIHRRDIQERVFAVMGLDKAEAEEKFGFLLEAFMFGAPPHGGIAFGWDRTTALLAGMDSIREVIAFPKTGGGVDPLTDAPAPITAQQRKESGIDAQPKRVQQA

[2] = molecular target: Shiga toxin 2 (Escherichia coli O157:H7) (UniProt P09385+P09386); experiment: E. coli 0.157:H7 Shiga Toxin SOP - stx2 screening assay; assay type: functional; design: scale not given: direction of the effect not stated beside the values; settings: 30 µM

Structure (SMILES)	Percent Effect [1]	Percent Effect [2]
OCC1CCCCN1c1ccc(-c2nc(-c3ccccc3F)no2)cn1 (stereo unspecified)	-6.87%	-36.1%
CC(NC(=O)CNCCn1cccn1)c1ccc2c(c1)OCCO2 (stereo unspecified)	-3.06%	8.04%
Cc1ccc(C(=O)Nc2cc(C(C)C)n[nH]2)cn1	2.73%	1.39%
CC1CN(C)c2ccccc2CN1C(=O)c1ccc[nH]1 (stereo unspecified)	4.95%	-9.14%
Cc1cccc(CN2CCc3c(nc(N4CCCCC4C)[nH]c3=O)C2)n1 (stereo unspecified)	-1.15%	21.7%
COCCc1noc(CN2CCCC2c2c(C)nn(C)c2C)n1 (stereo unspecified)	-7.13%	10.3%
COC(=O)NCc1cc2n(n1)CCCN(C(C)=O)C2	-4.82%	15.5%
CCN1CCC2(C=C(C(=O)NC3CC3)c3ccccc32)CC1	-0.796%	1.55%
Cn1ccnc1CN1CCN(Cc2noc(-c3ccccc3)n2)CC1	-2.31%	-6.06%
Cc1cccc(CS(=O)(=O)CC(=O)NCCCOC(C)C)c1	-3.37%	-44.7%
O=C(c1ccc(OCC2CC2)nc1)N1CCCC(n2cncn2)C1 (stereo unspecified)	1.48%	-39.7%
CC(C)CN1CCN(Cc2nc3ccccc3[nH]2)[C@H]2CS(=O)(=O)C[C@H]21	4.05%	-16.9%
O=C(NCc1ccccn1)[C@@H]1COC[C@H]2CN(C3CCOCC3)C[C@H]21	7.53%	-6.42%
c1ccc(N2CCOC3(CCCN(c4nncs4)C3)C2)nc1 (stereo unspecified)	6.43%	1.67%
CCN1CC2(CC1=O)CN(Cc1cnn(C)c1)CCN(C(C)=O)C2 (stereo unspecified)	1.68%	-2.37%
CCN1CCN(C2CCN(Cc3nc(-c4ccoc4)no3)CC2)C1=O	1.49%	22.7%
Cc1noc(C)c1C(=O)N1CCCC1c1c(C)nn(C)c1Cl (stereo unspecified)	-3.2%	-9.41%
CS(=O)(=O)N1CCC(Oc2ccc(C(=O)N3CCSCC3)cc2Cl)CC1	1.75%	11.9%
